# Reference: PubChem BioAssay (NCATS)
# Results filed as inconclusive are left out. Where a call stands in place of a potency, no number is given. Values without a mark were called inactive. Active and inactive are the calls of the source. The call rests on the fitted dose curve; in most records, active means well fitted curve in the direction sought with a large enough effect; inconclusive means small, poorly fitted or top-dose-only effect, or another doubt; inactive means no such curve, though single readings can be large; an effect the other way counts as inactive or inconclusive.
# Experiments:
# [1] = Quantitative highthroughput screen to assess conditional lethalithy of NOMO1 cells grown in RPMI1640 with untreated serum (RPMI+s) (AID 1963876); further: nearly all actives have a fitted effect of over 35% in size; further: potency means the concentration at half of the fitted maximal effect
# Method in brief: (§1)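 Each medium arm—HPLM with 10% dialyzed FBS, or RPMI1640 with 5 mM glucose and 10% untreated or dialyzed FBS—was screened against an 11-point, 3-fold compound titration for 48 h at 37 °C, with CellTiter-Glo luminescence as endpoint.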
# [2] = Quantitative highthroughput screen to assess conditional lethalithy of NOMO1 cells grown in RPMI1640 with dialyzed fetal bovine serum (RPMI+ds) (AID 1963877); further: nearly all actives have a fitted effect of over 30% in size; further: potency means the concentration at half of the fitted maximal effect; on viability: series mostly up to about 46 µM
# Method in brief: as §1
# [3] = Quantitative highthroughput screen to assess conditional lethalithy of NOMO1 cells grown in Human Plasma-Like Medium with dialyzed fetal bovine serum (HPLM+ds) (AID 1963878); further: nearly all actives have a fitted effect of over 35% in size; further: potency means the concentration at half of the fitted maximal effect
# Method in brief: as §1
# [4] = Quantitative highthroughput screen to assess conditional lethalithy of P12 Ichikawa cells grown in Human Plasma-Like Medium with dialyzed fetal bovine serum (HPLM+ds) (AID 1963879); details: Potency: viability; further: nearly all actives have a fitted effect of over 35% in size; further: potency means the concentration at half of the fitted maximal effect; on viability: series mostly up to about 46 µM
# Method in brief: as §1
# [5] = Quantitative highthroughput screen to assess conditional lethalithy of P12 Ichikawa cells grown in RPMI1640 with dialyzed fetal bovine serum (RPMI+ds) (AID 1963880); details: Potency: P12-Ichikawa viability; further: nearly all actives have a fitted effect of over 35% in size; further: potency means the concentration at half of the fitted maximal effect
# Method in brief: as §1
# [6] = Quantitative highthroughput screen to assess conditional lethalithy of SEM cells grown in Human Plasma-Like Medium with dialyzed fetal bovine serum (HPLM+ds) (AID 1963882); further: nearly all actives have a fitted effect of over 35% in size; further: potency means the concentration at half of the fitted maximal effect; on viability: series mostly up to about 46 µM
# Method in brief: as §1
# [7] = Quantitative highthroughput screen to assess conditional lethalithy of SEM cells grown in RPMI1640 with unreated serum (RPMI+s) (AID 1963883); further: nearly all actives have a fitted effect of over 35% in size; further: potency means the concentration at half of the fitted maximal effect
# Method in brief: as §1
# [8] = Quantitative highthroughput screen to assess conditional lethalithy of SEM cells grown in RPMI1640 with dialyzed fetal bovine serum (RPMI+ds) (AID 1963884); further: nearly all actives have a fitted effect of over 35% in size; further: potency means the concentration at half of the fitted maximal effect; on viability: series mostly up to about 46 µM
# Method in brief: as §1
# [9] = Cellular viability qHTS for adrenocortical cancer (ACC) cell line SW-13 (AID 1963989); details: SW-13 ACC cells viability, CellTiter-Glo, 48 h; activity (max response): active compounds read low;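 further: cells grown in serum-free medium with ITS supplement; nearly all actives have a fitted effect of over 65% in size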
# Method in brief: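 48 h treatment, SW-13 in ITS/DMEM serum-free; doses up to 46 uM; readout CellTiter-Glo luminescence; curve fit four-parameter logistic.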
# [10] = Cellular viability qHTS for adrenocortical cancer (ACC) cell line NCI-H295R (AID 1963990); further: nearly all actives have a fitted effect of over 60% in size
# Method in brief: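 Compound titrations (up to 46 uM final) are applied to NCI-H295R cultures for 48 h at 37C. Viable cell number is estimated by CellTiter-Glo signal, normalised to DMSO and doxorubicin controls.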
# [11] = Quantitative highthroughput screen to assess conditional lethalithy of P12 Ichikawa cells grown in RPMI1640 with untreated serum (RPMI+s) (AID 1963881); details: Potency: viability; further: nearly all actives have a fitted effect of over 35% in size; further: potency means the concentration at half of the fitted maximal effect; on viability: series mostly up to about 46 µM
# Method in brief: as §1
SMILES,Potency [1],Potency [2],Potency [3],Potency [4],Potency [5],Potency [6],Potency [7],Potency [8],activity (max response) [9],Potency [10],Potency [11]
CN1CCN2c3ncccc3Cc3ccccc3C2C1 (stereo not given),inactive,inactive,inactive,inactive,inactive,inactive,inactive,inactive,-3.47%,inactive,
Clc1ccc(CCC(Cn2ccnc2)Sc2c(Cl)cccc2Cl)cc1 (stereo not given),inactive,inactive,inactive,inactive,,inactive,,,,,
COc1cc2ncn(-c3cc(OCc4ccccc4S(C)(=O)=O)c(C#N)s3)c2cc1OC,inactive,inactive,inactive,inactive,inactive,inactive,inactive,inactive,-11.8%,,
CN[C@@H]1[C@@H](O)[C@@H](O[C@@H]2[C@@H](O)[C@H](O[C@H]3O[C@H](CN)[C@@H](O)[C@H](O)[C@@H]3O)[C@@H](N)C[C@@H]2NC(=O)[C@@H](O)CN)OC[C@]1(C)O,inactive,inactive,inactive,inactive,,inactive,inactive,inactive,,,inactive
C[C@]12CCC(=O)C=C1[C@@H]1CC1[C@H]1[C@H]3[C@@H]4C[C@H]4[C@@]4(CCC(=O)O4)[C@@]3(C)CC[C@H]12 (stereo not given in full),inactive,inactive,inactive,inactive,,inactive,inactive,inactive,,,inactive
O=C(O)[C@H]1O[C@H](Oc2cc3oc(-c4ccccc4)cc(=O)c3c(O)c2O)[C@H](O)[C@@H](O)[C@H]1O,inactive,inactive,inactive,inactive,,18.7 µM (active),18.7 µM (active),,,,18.7 µM (active)
CC(=O)OCC(=O)[C@@]1(O)CC[C@H]2[C@@H]3CCC4=CC(=O)C=C[C@]4(C)[C@@H]3[C@@H](O)C[C@@]21C,inactive,inactive,inactive,inactive,,,inactive,inactive,,,inactive
Cc1cc(Nc2cc(N3CCN(C)CC3)nc(C=Cc3ccccc3)n2)n[nH]1,3.03 µM (active),3.4 µM (active),3.03 µM (active),2.15 µM (active),,0.54 µM (active),0.54 µM (active),0.429 µM (active),,,3.03 µM (active)
COc1ccc2cc([S+]([O-])Cc3ncc(C)c(OC)c3C)nc2c1,inactive,inactive,inactive,inactive,,,inactive,0.935 µM (active),,,inactive
COc1ccc(C=Cc2cc(OC)c(OC)c(OC)c2)cc1O,inactive,inactive,inactive,inactive,,,inactive,inactive,,,inactive
O=C(c1ccc(F)c(F)c1Nc1ccc(I)cc1F)N1CC(O)([C@H]2CCCCN2)C1,0.743 µM (active),0.743 µM (active),0.526 µM (active),8.33 µM (active),,inactive,,,,,8.33 µM (active)
CCCNS(=O)(=O)Nc1ncnc(OCCOc2ncc(Br)cn2)c1-c1ccc(Br)cc1,inactive,inactive,inactive,inactive,inactive,inactive,,,,inactive,
COc1cc2c(cc1OC)C1CC(=O)C(CC(C)C)CN1CC2 (stereo not given),inactive,inactive,inactive,inactive,inactive,inactive,inactive,,-1.87%,inactive,
CS[C@H]1SC[C@@H]2C(=O)N(C)[C@H](C(C)C)C(=O)OC[C@H](NC(=O)c3cnc4ccccc4n3)C(=O)N[C@H](C)C(=O)N(C)[C@@H]1C(=O)N(C)[C@H](C(C)C)C(=O)OC[C@H](NC(=O)c1cnc3ccccc3n1)C(=O)N[C@H](C)C(=O)N2C,0.0209 µM (active),0.0209 µM (active),0.0148 µM (active),0.0209 µM (active),,0.0037 µM (active),0.0026 µM (active),,,,0.0148 µM (active)
C=C1C(=CC=C2CCC[C@]3(C)[C@@H]([C@H](C)CCCC(C)(C)O)CC[C@@H]23)C[C@@H](O)C[C@@H]1O,inactive,inactive,inactive,inactive,,inactive,,,,,
COc1cc(OC)cc(-c2ccc3ncc4ccc(=O)n(-c5ccc(N6CCNCC6)c(C(F)(F)F)c5)c4c3c2)c1,inactive,8.33 µM (active),14.8 µM (active),10.5 µM (active),,14.8 µM (active),16.6 µM (active),,,,
CCN(CC)CCOc1ccc(C(=C(Cl)c2ccccc2)c2ccccc2)cc1,inactive,inactive,inactive,inactive,20.9 µM (active),inactive,inactive,inactive,,,
CN1C(=O)C[C@H](C(=O)N[C@@H](Cc2cnc[nH]2)C(=O)N2CCC[C@@H]2C(N)=O)NC1=O,inactive,inactive,inactive,inactive,,,,,,inactive,inactive
